Measured values: the supplement of paper PMC11732987, “Enantioselective OTUD7B fragment discovery through chemoproteomics screening and high-throughput optimisation” (Communications Chemistry, 2025)

How the values were obtained:
Test in all cases: log2 ratio of Biotin-Ahx-Ub-VS probe labelling (fragment/DMSO); higher = less target engagement (more negative = stronger competition), active = hit call of the paper (q ≤ 0.05, log2 ratio ≤ -1)
Details in all cases: compound concentration: 200 uM; treatment time: 3 h
[1] = biological target: USP34 (UniProt Q70CQ2)
USP34, sequence (Q70CQ2 whole entry, the tested form may be a part): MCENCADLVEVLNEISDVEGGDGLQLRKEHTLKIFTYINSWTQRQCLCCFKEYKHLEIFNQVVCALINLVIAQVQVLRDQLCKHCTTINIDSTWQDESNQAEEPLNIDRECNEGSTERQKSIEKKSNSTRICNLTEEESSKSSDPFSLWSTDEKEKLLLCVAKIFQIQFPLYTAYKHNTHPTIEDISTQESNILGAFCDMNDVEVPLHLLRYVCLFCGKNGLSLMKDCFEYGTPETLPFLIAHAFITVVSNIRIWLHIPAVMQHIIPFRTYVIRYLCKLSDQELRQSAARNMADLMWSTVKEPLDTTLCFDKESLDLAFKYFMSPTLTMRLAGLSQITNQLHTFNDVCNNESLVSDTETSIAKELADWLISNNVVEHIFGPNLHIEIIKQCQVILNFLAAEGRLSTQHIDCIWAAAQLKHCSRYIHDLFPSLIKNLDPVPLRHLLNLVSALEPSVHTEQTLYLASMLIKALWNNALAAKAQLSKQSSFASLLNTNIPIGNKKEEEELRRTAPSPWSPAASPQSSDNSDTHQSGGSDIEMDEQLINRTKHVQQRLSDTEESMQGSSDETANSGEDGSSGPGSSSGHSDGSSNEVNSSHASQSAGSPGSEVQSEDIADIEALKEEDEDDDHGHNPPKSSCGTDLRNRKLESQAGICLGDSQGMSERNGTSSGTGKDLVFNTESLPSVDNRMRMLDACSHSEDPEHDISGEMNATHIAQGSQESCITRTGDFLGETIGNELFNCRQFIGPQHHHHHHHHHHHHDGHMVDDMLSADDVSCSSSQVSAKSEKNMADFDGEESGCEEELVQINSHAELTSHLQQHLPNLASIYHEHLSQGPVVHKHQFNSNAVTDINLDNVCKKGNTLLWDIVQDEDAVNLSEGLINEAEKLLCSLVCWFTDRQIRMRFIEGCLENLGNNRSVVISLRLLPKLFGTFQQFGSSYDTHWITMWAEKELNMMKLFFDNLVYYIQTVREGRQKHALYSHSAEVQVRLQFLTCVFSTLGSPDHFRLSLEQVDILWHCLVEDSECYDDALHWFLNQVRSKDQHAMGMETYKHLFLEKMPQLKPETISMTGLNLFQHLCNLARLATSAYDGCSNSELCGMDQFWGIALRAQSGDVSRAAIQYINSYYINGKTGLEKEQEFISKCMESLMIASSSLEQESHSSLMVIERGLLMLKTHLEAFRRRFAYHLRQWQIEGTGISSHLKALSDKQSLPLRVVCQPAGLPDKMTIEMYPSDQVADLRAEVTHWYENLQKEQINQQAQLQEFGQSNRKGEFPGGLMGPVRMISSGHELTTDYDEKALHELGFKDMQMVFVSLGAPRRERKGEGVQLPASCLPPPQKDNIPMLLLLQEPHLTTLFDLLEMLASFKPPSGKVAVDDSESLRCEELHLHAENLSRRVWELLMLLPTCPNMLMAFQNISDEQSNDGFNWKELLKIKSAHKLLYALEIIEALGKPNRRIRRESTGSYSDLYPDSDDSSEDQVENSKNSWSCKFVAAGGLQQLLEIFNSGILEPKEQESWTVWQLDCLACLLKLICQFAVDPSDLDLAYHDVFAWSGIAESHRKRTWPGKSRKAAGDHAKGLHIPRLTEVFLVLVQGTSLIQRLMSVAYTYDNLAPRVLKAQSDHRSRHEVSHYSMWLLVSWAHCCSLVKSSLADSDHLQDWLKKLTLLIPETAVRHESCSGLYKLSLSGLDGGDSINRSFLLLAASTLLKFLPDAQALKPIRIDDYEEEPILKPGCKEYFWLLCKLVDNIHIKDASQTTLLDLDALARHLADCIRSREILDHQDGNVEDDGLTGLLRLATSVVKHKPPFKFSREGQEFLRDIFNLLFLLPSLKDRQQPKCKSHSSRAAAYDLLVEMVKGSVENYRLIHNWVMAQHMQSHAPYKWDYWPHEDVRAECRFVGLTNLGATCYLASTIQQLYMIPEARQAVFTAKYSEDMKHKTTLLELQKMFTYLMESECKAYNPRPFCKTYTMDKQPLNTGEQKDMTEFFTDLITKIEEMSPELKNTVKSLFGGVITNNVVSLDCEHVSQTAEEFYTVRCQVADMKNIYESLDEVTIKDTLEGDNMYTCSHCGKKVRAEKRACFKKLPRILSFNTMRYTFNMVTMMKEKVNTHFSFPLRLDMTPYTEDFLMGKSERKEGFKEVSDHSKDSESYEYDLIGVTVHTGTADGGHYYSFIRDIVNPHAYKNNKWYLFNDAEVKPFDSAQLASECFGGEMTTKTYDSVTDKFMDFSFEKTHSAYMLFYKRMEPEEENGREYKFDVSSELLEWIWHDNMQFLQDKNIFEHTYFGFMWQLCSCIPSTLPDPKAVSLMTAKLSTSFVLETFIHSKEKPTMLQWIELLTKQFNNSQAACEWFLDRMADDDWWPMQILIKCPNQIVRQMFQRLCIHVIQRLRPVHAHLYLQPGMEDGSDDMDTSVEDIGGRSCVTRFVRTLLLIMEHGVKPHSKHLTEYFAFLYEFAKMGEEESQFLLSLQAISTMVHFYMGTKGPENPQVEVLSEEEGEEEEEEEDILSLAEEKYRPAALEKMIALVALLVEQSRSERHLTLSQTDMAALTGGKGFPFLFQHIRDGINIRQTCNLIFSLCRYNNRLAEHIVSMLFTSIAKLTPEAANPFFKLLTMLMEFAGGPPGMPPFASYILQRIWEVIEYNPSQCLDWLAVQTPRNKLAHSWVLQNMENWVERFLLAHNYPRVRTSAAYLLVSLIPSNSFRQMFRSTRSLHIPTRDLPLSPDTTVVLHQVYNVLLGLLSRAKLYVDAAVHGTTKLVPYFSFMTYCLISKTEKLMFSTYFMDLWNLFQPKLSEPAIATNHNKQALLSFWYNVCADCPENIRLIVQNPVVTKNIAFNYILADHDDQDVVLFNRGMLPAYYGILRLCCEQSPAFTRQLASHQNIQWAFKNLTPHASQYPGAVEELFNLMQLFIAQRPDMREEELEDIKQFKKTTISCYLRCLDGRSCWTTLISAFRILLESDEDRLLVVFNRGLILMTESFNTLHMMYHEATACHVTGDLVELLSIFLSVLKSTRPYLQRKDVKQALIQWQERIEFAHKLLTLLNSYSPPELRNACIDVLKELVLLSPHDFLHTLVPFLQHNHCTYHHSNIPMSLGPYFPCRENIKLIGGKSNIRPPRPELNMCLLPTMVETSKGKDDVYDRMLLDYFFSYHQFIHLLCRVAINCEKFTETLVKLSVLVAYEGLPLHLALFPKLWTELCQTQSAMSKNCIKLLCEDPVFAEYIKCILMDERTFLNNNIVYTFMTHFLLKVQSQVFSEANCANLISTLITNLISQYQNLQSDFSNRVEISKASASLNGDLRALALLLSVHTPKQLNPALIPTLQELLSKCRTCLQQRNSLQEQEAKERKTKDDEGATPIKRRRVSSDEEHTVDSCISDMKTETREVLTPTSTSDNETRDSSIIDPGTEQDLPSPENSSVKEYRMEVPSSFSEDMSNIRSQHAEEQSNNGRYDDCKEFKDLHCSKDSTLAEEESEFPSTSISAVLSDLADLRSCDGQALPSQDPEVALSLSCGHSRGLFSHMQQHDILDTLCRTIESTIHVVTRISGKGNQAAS
In short: (§1)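 HEK293T lysate in Tris/CHAPS/IGEPAL buffer with protease inhibitors (495 µg per sample) was given fragment at 200 µM or vehicle for 3 h, in triplicate. It then received Biotin-Ahx-Ub-VS at 0.5 µM final for 1 h. Labelled DUBs were NeutrAvidin-enriched, digested with LysC and trypsin, and run by diaPASEF LC-MS/MS. Values are average log2 fragment/vehicle ratios by unpaired t-test on global-median-normalised Spectronaut quantities of proteins with ≥2 unique peptides.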

[2] = biological target: T1, USP36 (UniProt Q9P275)
T1 sequence (whole entry): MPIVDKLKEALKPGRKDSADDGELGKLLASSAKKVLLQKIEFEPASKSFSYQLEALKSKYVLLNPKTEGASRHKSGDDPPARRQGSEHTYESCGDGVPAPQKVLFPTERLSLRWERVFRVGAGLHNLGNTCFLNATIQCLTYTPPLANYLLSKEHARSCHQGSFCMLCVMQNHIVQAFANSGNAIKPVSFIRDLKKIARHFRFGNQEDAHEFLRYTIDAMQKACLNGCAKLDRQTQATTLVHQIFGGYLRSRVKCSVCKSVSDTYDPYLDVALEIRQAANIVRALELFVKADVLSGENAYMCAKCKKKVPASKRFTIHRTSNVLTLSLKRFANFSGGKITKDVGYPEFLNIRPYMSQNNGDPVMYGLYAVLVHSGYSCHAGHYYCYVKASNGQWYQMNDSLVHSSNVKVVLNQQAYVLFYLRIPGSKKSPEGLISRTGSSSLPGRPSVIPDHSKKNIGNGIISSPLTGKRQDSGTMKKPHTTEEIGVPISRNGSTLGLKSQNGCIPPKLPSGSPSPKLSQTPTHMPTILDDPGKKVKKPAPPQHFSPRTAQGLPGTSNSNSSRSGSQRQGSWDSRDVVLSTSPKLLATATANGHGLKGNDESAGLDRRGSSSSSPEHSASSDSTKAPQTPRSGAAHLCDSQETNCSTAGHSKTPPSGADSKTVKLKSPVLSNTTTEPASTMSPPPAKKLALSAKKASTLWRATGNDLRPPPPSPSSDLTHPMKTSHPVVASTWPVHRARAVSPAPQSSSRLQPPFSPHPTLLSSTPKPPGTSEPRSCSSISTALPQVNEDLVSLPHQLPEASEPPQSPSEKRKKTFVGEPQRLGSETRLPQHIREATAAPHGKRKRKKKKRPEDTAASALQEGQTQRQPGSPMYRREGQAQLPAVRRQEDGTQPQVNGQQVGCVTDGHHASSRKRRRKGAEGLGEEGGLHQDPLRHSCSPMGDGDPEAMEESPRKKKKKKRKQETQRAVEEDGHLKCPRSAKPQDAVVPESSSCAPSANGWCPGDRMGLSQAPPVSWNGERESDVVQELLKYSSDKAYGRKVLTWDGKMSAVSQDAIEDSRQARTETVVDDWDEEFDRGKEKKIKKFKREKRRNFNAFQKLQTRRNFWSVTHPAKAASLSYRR
In short: as §1

[3] = biological target: T2, USP38 (UniProt Q8NB14)
T2 sequence (whole entry): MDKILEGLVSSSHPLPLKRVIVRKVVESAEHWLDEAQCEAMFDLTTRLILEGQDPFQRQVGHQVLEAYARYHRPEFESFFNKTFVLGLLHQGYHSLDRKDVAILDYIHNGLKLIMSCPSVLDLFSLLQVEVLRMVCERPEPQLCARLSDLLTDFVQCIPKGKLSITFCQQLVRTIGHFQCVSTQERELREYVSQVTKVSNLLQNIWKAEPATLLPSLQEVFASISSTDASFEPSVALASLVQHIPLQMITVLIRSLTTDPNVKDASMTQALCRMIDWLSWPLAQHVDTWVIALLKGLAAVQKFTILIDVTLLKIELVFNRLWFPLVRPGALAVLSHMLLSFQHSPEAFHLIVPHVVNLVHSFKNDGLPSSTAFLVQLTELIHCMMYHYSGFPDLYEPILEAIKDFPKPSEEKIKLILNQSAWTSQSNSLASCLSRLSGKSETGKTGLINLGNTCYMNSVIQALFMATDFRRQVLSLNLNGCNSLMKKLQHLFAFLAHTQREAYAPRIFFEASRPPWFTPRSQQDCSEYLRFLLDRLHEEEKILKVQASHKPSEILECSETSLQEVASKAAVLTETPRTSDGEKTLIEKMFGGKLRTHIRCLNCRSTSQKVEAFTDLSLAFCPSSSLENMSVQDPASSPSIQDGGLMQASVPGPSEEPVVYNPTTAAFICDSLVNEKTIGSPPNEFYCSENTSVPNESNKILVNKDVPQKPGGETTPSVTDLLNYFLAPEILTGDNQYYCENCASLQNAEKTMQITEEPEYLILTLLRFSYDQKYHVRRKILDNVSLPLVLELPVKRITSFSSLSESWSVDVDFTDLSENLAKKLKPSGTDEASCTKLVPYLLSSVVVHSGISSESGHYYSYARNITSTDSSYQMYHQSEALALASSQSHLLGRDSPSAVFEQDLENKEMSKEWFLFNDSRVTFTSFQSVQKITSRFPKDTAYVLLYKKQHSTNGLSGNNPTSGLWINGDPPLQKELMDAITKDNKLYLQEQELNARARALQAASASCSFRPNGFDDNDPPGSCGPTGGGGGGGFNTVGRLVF
In short: as §1

[4] = biological target: T3, USP39 (UniProt Q53GS9)
T3 sequence (whole entry): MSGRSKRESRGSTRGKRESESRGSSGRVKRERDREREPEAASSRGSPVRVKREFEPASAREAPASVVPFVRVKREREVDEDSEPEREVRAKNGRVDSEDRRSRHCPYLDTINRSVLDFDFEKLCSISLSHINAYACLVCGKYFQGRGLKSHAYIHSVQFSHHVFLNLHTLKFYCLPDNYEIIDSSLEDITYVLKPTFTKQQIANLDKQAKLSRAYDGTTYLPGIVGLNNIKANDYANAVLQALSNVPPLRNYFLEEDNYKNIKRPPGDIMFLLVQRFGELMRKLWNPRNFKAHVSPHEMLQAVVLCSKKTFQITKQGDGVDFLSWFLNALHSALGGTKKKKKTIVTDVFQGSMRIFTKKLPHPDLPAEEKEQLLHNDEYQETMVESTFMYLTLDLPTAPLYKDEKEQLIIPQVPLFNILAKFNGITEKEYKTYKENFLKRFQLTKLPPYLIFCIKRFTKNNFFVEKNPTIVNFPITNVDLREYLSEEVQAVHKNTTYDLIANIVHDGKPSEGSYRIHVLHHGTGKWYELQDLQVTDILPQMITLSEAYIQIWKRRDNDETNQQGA
In short: as §1

[5] = biological target: T4, USP4 (UniProt Q13107)
T4 sequence (whole entry): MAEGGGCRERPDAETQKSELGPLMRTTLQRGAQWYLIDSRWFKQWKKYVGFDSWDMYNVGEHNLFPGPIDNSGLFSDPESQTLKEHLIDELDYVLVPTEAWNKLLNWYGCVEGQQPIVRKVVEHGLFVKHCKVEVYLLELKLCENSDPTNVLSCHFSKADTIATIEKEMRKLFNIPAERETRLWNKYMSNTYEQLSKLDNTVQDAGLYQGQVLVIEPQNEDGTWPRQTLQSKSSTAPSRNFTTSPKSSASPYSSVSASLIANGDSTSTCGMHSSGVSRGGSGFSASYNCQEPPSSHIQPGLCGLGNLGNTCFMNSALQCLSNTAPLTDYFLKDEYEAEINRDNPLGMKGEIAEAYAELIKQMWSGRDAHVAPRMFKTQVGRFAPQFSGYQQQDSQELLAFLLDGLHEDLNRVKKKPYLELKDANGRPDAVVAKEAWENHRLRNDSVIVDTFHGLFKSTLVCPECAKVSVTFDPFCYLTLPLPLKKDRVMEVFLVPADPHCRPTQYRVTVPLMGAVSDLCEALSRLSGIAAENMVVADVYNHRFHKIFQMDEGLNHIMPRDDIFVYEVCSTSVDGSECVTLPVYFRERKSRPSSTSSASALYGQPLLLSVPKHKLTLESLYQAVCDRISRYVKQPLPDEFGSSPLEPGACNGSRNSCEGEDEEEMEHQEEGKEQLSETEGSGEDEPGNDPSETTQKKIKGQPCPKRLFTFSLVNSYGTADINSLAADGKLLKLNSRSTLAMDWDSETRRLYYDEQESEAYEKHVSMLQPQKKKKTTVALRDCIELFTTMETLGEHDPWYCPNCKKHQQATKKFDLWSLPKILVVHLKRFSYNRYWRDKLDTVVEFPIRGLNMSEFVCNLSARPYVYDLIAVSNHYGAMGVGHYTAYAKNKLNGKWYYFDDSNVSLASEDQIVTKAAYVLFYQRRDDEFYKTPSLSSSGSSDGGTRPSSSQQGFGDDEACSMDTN
In short: as §1

Measured: log2 ratio of Biotin-Ahx-Ub-VS probe labelling

O=C(CCl)NC1CCS(=O)(=O)c2ccccc21 (stereo not given)
inactive: [1] -0.0259 | [2] -0.0862 | [3] -0.432 | [4] -0.117 | [5] -0.0115
